Activity calls are given as the source filed them. The calls were made as follows: active = hit-call score of the fitted dose curve at least 0.9, where 1 is the maximum; inactive = score below 0.9.

This assay is described as follows: ATG_Sox_CIS: Attagene CIS-FACTORIAL HepG2 Assay for human SRY-box transcription factor (SOX) (AID 2282960). The settings on record: HepG2 Attagene cis-factorial SOX reporter, mRNA; actives raise or lower the signal. As for the experimental part: ATG_CIS is a cell-based, multiplexed-readout assay that uses HepG2, a human liver cell line, with measurements taken at 24 hours after chemical dosing in a 24-well plate.ATG_Sox_CIS is one of 52 assay component(s) measured or calculated from the ATG_CIS assay. It is designed to make measurements of mRNA induction, a form of inducible reporter, as detected with fluorescence intensity signals by Reverse transcription polymerase chain reaction (RT-PCR) and Capillary electrophoresis technology.Data from the assay component ATG_Sox_CIS was analyzed into 1 assay endpoint. This assay endpoint, ATG_Sox_CIS, was analyzed with bidirectional fitting relative to DMSO as the negative control and baseline of activity. Using a type of inducible reporter, measures of mRNA for gain or loss-of-signal activity can be used to understand the reporter gene at the transcription factor-level as they relate to the gene SOX1. Furthermore, this assay endpoint can be referred to as a primary readout, because this assay has produced multiple assay endpoints where this one serves a reporter gene function. To generalize the intended target to other relatable targets, this assay endpoint is annotated to the dna binding intended target family, where the subfamily is HMG box protein.
Human liver HepG2 cells are transiently transfected with multiple reporter transcription units (MRTUs) in 6-well plates using FuGene 6 reagent (Roche; 3 ml FuGene/1 mg DNA). The MRTU constructs are regulated by a cis-regulating element (promoter). […] A major difference between the CIS and TRANS system is that in CIS activities of endogenous TFs are measured, whereas the TRANS assay evaluates changes in activities of exogenous, chimeric NR-Gal4 proteins. […] At the end of 24 hour incubation, total RNA was isolated using TriZol reagent (Invitrogen). The isolated RNA is then reverse-transcribed using oligo(dT) primer and Mo-MLV reverse transcriptase (Invitrogen) with DNAse I (Ambion) treatment for 30 min. The one-tenth of the produced cDNA was amplified by PCR using Taq DNA polymerase (Invitrogen) and two reporter sequence-specific primers. The PCR products were fluorescently labeled by primer extension with 6-arboxyfluorescein (6-FAM) 5'-labeled reporter sequence-specific primer (2 min at 95 C, 20 s at 68 C and 10 min at 72 C) and these products were digested with 5U of HpaI (New England Biolabs) for 2h at 37 C. The fragments were purified using Qiaquick PCR columns (Qiagen), analyzed on an ABI 3130xL genetic analyzer (Applied Biosystems) with peak positions identified by using a set of X-rhodamine (ROX)-labeled MapMarker1000 molecular weight standards (BioVentures). The raw capillary electrophoresis data was processed using Attagraph software (Attagene).
As for `CCc1ccc(O)cc1`, the result was inactive.
For the compound `CC(C)CCCCCCc1ccc(OCCOCCO)cc1`, the compound was called inactive.
With `COCCc1ccc(OCC(O)CNC(C)C)cc1` (stereo not given), the compound was classed as inactive.
As for `C[C@H](CCC(=O)NCC(=O)O)[C@H]1CC[C@H]2[C@@H]3[C@H](O)C[C@@H]4C[C@H](O)CC[C@]4(C)[C@H]3C[C@H](O)[C@]12C`, the compound was classed as inactive.
Take `O=C(O)CCCCCCCCC(=O)O`: the outcome was inactive.
Turning to `c1ccc(CN(Cc2ccccc2)Cc2ccccc2)cc1`, the outcome was inactive.
Consider `C=Cc1ccc(C)cc1`, for which the compound was classed as inactive.
As to `C=C(C)C(=O)OCCOC1CC2CC1C1C=CCC21` (stereo not given), the compound was classed as inactive.
In the case of `CC[N+](C)(CC)CC`, the outcome was inactive.
Consider `Cc1[nH]c(=O)c(C#N)cc1-c1ccncc1`, for which the outcome was inactive.
With `OCCc1ccccc1`, the outcome was inactive.
In the case of `Cc1ncc[nH]1` it was “inactive”; in that of `COC(=O)c1ccc(C)cc1C1=NC(C)(C(C)C)C(=O)N1` (stereo not given) (tested in a mixture with another compound), “inactive”.
Consider `CCCC(=O)OCCc1ccccc1`, for which the call was inactive.
As for `CN(C)c1ccncc1`, the outcome was inactive.
Consider `CCCC(=O)C(CC)Sc1ccoc1C` (stereo not given), for which the outcome was inactive.
Regarding `CCOC(=O)CN`, the result was inactive.
`COc1cc([C@@H]2c3cc4c(cc3[C@@H](O[C@@H]3O[C@@H]5CO[C@@H](C)O[C@H]5[C@H](O)[C@H]3O)[C@H]3COC(=O)[C@H]23)OCO4)cc(OC)c1O`: the compound was called inactive.
In the case of `C[N+](C)(C)CCCCCC[N+](C)(C)C`, the compound was called inactive.
With `N#Cc1cscn1`, the outcome was inactive.
In the case of `CCCCCCCCCCCCCC(=O)OCC(O)CO` (stereo not given) it was “inactive”; in that of `C=CCCCCCCCCCC`, “inactive”; in that of `C=C1CC[C@H](O)C/C1=C/C=C1\CCC[C@]2(C)[C@@H]([C@H](C)/C=C/[C@H](C)C(C)C)CC[C@@H]12`, “inactive”.
For the compound `C=C(C)CNCC`, the result was inactive.
Regarding `CCCCCCCC(=O)OCCCCCC`, the compound was called inactive.
Consider `CC(=O)OCCCc1ccccc1`, for which the compound was classed as inactive.
For the compound `O=C1OC[C@H](Cc2cccc(O)c2)[C@H]1Cc1cccc(O)c1`, the compound was classed as inactive.
`Cc1occc(=O)c1OC(=O)C(C)C`: the compound was classed as inactive.
On to `CC1=CC[C@@]23C[C@@H]1C(C)(C)[C@@H]2CC[C@H]3C`, for which the outcome was inactive.
Take `CC(=O)CC(=O)Nc1ccccc1`: the compound was called inactive.
`C[Si](C)(C)O[Si](C)(C)C`: the outcome was inactive.
As for `O=C(O)CNc1ccccc1`, the entry is “inactive”; as for `CCCCCCCCCCCC(=O)OCC(O)CO` (stereo not given), “inactive”.
As for `NCC1CCCC(CN)C1` (stereo not given), the call was inactive.
Take `O=C1NC2NC(=O)NC2N1` (stereo not given): the compound was classed as inactive.
On to `CCCCCCOC(=O)CCC`, for which the call was inactive.
Regarding `COC(C)(C)CCCC(C)CC=O` (stereo not given), the compound was called inactive.
As for `FC(F)(F)COCC(F)(F)F`, the result was inactive.
In the case of `CCOc1ccc(NC(=O)CC(C)=O)cc1` it was “inactive”.
Take `CC(C)CC(C)CC(O)CC(C)C` (stereo not given): the compound was classed as inactive.

Source of the values: PubChem BioAssay (EPA / NIEHS).
